Assay results taken from PubChem BioAssay (Tox21).
Records with an inconclusive call do not appear. A call without a number means that no potency is given here. Unmarked numbers belong to inactive results. Calls of active or inactive are those of the source. Unless noted, the call rests on the fitted dose curve.

experiment: p53 small molecule agonists, cell-based qHTS assay with rat liver microsomes: qHTS cell viability counter screen (AID 1963580); conditions: p53RE-bla HCT-116 + rat microsomes, ATP viability, 16 h; series mostly up to 66 µM; further: nearly all actives have a fitted effect of over 45% in size
Procedure, shortened: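 Rat liver microsome (0.5 mg/mL final) and NADPH (0.5 mg/mL final) co-incubation with compounds for 16 h at 37 C on HCT-116 p53RE-bla cells; cytotoxicity taken from intracellular ATP luminescence.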
Potency means the concentration at half of the fitted maximal effect.

Row | Compound | Potency | activity change, negative = cytotoxicity
1 | COc1ccccc1OCCNCC(O)COc1cccc2[nH]c3ccccc3c12 (centres undefined) | inactive | –
2 | O=c1cc(-c2ccc(O)cc2)oc2cc(O)cc(O)c12 | inactive | –
3 | CCCCCCCC/C=C/CCCCCCCC1=NCCN1CCO | inactive | –
4 | CN(C)CC/C=C1\c2ccccc2Sc2ccc(Cl)cc21 | inactive | –
5 | C(=C(c1ccccc1)c1ccccc1)c1ccccc1 | inactive | –
6 | NC(=O)C1(N2CCCCC2)CCN(CCCN2c3ccccc3CCc3ccc(Cl)cc32)CC1 | inactive | –
7 | O=C1c2ccccc2C(=O)c2c(O)c(O)cc(O)c21 | inactive | –
8 | CCCCCCCCNC(C)C(O)c1ccc(SC(C)C)cc1 (centres undefined) | 19.9 µM (active) | –
9 | CN1CCCC(CC2c3ccccc3Sc3ccccc32)C1 (centres undefined) | inactive | –
10 | CCOc1ccc2nc3cc(N)ccc3c(N)c2c1 | inactive | –
11 | CC1=NN(c2ccc(S(=O)(=O)O)cc2)C(=O)C1N=Nc1ccccc1 (centres undefined) | inactive | –
12 | Nc1ccc(N)c2c1C(=O)c1ccccc1C2=O | inactive | –
13 | CNCC[C@@H](Oc1ccccc1C)c1ccccc1 | inactive | –
14 | COc1cc([N+](=O)[O-])ccc1N | inactive | –
15 | Cc1c(C(=O)NN2CCCCC2)nn(-c2ccc(Cl)cc2Cl)c1-c1ccc(Cl)cc1 | inactive | –
16 | CSc1ccc(/C=C2/C(C)=C(CC(=O)O)c3cc(F)ccc32)cc1 | inactive | –
17 | CC(C)C(OC(=O)c1ccccc1)C(C)(C)COC(=O)c1ccccc1 (centres undefined) | inactive | –
18 | CN(C)C(=O)NC1(c2ccccc2)CCN(CCC[C@]2(c3ccc(Cl)c(Cl)c3)CCCN(C(=O)c3ccccc3)C2)CC1 | – | -4.37% [at 13.5 µM]
19 | Clc1ccc(Cn2c(CN3CCCC3)nc3ccccc32)cc1 | inactive | –
20 | O=C1CCCCCN1SSN1CCCCCC1=O | inactive | –
21 | CC(COc1ccc(C(C)(C)C)cc1)OS(=O)OCCCl (centres undefined) | inactive | –
22 | c1ccc(-c2ccc(C(c3ccccc3)n3ccnc3)cc2)cc1 (centres undefined) | inactive | –
23 | Cc1onc(-c2c(Cl)cccc2Cl)c1C(=O)N[C@@H]1C(=O)N2[C@@H]1SC(C)(C)[C@@H]2C(=O)O | inactive | –
24 | Cc1ccc(N/N=c2\c(=O)cc/c(=N\Nc3ccc(S(=O)(=O)O)cc3)c2=O)c(C)c1 | inactive | –
25 | CCCCC(CC)CN1CN(CC(CC)CCCC)CC(C)(N)C1 (centres undefined) | inactive | –

experiment: p53 small molecule agonists, cell-based qHTS assay: qHTS cell viability counter screen (AID 1963581); conditions: p53RE-bla HCT-116 viability, ATP luminescence, 16 h; series mostly up to 66 µM; further: nearly all actives have a fitted effect of over 45% in size
Procedure, shortened: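 Luminescence from CellTiter-Glo, reflecting ATP content, serves as the cytotoxicity measure; it is taken after the 2 h reporter substrate step in HCT-116 p53RE-bla cells dosed for 16 h at 37 C.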

Row | Compound | Potency | activity change, negative = cytotoxicity
26 | COc1ccc(-c2cc(=S)ss2)cc1 | inactive | –
27 | O=C(CCCCCCC(=O)Nc1ccccc1)NO | inactive | –
28 | c1cc(CN2CCCCC2)cc(OCCCNc2nc3ccccc3s2)c1 | inactive | –
29 | Cc1ccc(O)c(C(C)(C)C)c1 | inactive | –
30 | O=C(OC[C@H]1O[C@@H](OC(=O)c2cc(O)c(O)c(OC(=O)c3cc(O)c(O)c(O)c3)c2)[C@H](OC(=O)c2cc(O)c(O)c(OC(=O)c3cc(O)c(O)c(O)c3)c2)[C@@H](OC(=O)c2cc(O)c(O)c(OC(=O)c3cc(O)c(O)c(O)c3)c2)[C@@H]1OC(=O)c1cc(O)c(O)c(OC(=O)c2cc(O)c(O)c(O)c2)c1)c1cc(O)c(O)c(OC(=O)c2cc(O)c(O)c(O)c2)c1 | – | 16.3% [at 13.5 µM]
31 | CCN(CC)c1ccc(C(=C2C=CC(=[N+](CC)CC)C=C2)c2cc(S(=O)(=O)O)ccc2S(=O)(=O)[O-])cc1 | 17.8 µM (active) | –
32 | Cc1cc(O)c2c(c1)C(=O)c1cc(O)cc(O)c1C2=O | inactive | –
33 | COc1ccccc1OCCNCC(O)COc1cccc2[nH]c3ccccc3c12 (centres undefined) | inactive | –
34 | O=c1cc(-c2ccc(O)cc2)oc2cc(O)cc(O)c12 | inactive | –
35 | CCCCCCCC/C=C/CCCCCCCC1=NCCN1CCO | inactive | –
36 | CC1=NN(c2cc(Cl)c(S(=O)(=O)O)cc2Cl)C(=O)C1N=Nc1ccc(S(=O)(=O)O)cc1 (centres undefined) | inactive | –
37 | CN(C)CC/C=C1\c2ccccc2Sc2ccc(Cl)cc21 | inactive | –
38 | C(=C(c1ccccc1)c1ccccc1)c1ccccc1 | inactive | –
39 | O=C1c2ccccc2C(=O)c2c(O)c(O)cc(O)c21 | inactive | –
40 | CCOc1ccc2nc3cc(N)ccc3c(N)c2c1 | inactive | –
41 | CC1=NN(c2ccc(S(=O)(=O)O)cc2)C(=O)C1N=Nc1ccccc1 (centres undefined) | inactive | –
42 | Nc1ccc(N)c2c1C(=O)c1ccccc1C2=O | inactive | –
43 | Cc1c(C(=O)NN2CCCCC2)nn(-c2ccc(Cl)cc2Cl)c1-c1ccc(Cl)cc1 | inactive | –
44 | CC(C)C(OC(=O)c1ccccc1)C(C)(C)COC(=O)c1ccccc1 (centres undefined) | inactive | –
45 | Clc1ccc(Cn2c(CN3CCCC3)nc3ccccc32)cc1 | inactive | –
46 | O=C1CCCCCN1SSN1CCCCCC1=O | inactive | –
47 | c1ccc(-c2ccc(C(c3ccccc3)n3ccnc3)cc2)cc1 (centres undefined) | inactive | –
48 | Cc1onc(-c2c(Cl)cccc2Cl)c1C(=O)N[C@@H]1C(=O)N2[C@@H]1SC(C)(C)[C@@H]2C(=O)O | inactive | –

experiment: p53 small molecule agonists, cell-based qHTS assay (AID 1963582; active means well fitted activation curve with a large enough effect in the signal ratio in the repeat runs, not every such curve was filed as active; the % refers to the signal ratio); conditions: HCT-116 p53RE-bla reporter, beta-lactamase FRET ratio, 16 h; series mostly up to 66 µM
Procedure, shortened: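 After plating, p53RE-bla cells sat 5 h in the incubator; compounds or DMSO vehicle were pinned in; a 16 h incubation at 37 C followed; FRET substrate was added and, 2 h later at RT, fluorescence was measured.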

Row | Compound | Potency | activation
49 | COc1ccc(C(=O)/C(Br)=C\C(=O)O)cc1 | 32.4 µM (active) | –
50 | O=C(OC[C@H]1O[C@@H](OC(=O)c2cc(O)c(O)c(OC(=O)c3cc(O)c(O)c(O)c3)c2)[C@H](OC(=O)c2cc(O)c(O)c(OC(=O)c3cc(O)c(O)c(O)c3)c2)[C@@H](OC(=O)c2cc(O)c(O)c(OC(=O)c3cc(O)c(O)c(O)c3)c2)[C@@H]1OC(=O)c1cc(O)c(O)c(OC(=O)c2cc(O)c(O)c(O)c2)c1)c1cc(O)c(O)c(OC(=O)c2cc(O)c(O)c(O)c2)c1 | 11 µM (active) | –
51 | N[C@@H](C(=O)N[C@@H]1C(=O)N2C(C(=O)O)=C(Cl)CS[C@H]12)c1ccccc1 | – | 0.331% [at 5.99 µM]
52 | CCCC(=O)O[C@]1(C(=O)CCl)[C@@H](C)C[C@H]2[C@@H]3CCC4=CC(=O)C=C[C@]4(C)[C@@]3(F)C(=O)C[C@@]21C | inactive | –
53 | Cc1cccc(O)c1N | inactive | –
54 | CCN(CC)c1ccc(C(=C2C=CC(=[N+](CC)CC)C=C2)c2cc(S(=O)(=O)O)ccc2S(=O)(=O)[O-])cc1 | inactive | –
55 | COc1ccccc1OCCNCC(O)COc1cccc2[nH]c3ccccc3c12 (centres undefined) | inactive | –
56 | CC1=NN(c2cc(Cl)c(S(=O)(=O)O)cc2Cl)C(=O)C1N=Nc1ccc(S(=O)(=O)O)cc1 (centres undefined) | inactive | –
57 | CNCC[C@@H](Oc1ccccc1C)c1ccccc1 | inactive | –
58 | CC(COc1ccc(C(C)(C)C)cc1)OS(=O)OCCCl (centres undefined) | inactive | –
59 | Cc1ccc(N/N=c2\c(=O)cc/c(=N\Nc3ccc(S(=O)(=O)O)cc3)c2=O)c(C)c1 | inactive | –
